Experiments:
Test in all cases: DAPPL (digital affinity profiling via proximity ligation, sequencing); 10 mM Tris-HCl pH 7.5, 50 mM NaCl, 1 mM DTT, 4% glycerol, room temperature, 30 min; GST-TFs on glutathione beads, 16-mer random dsDNA library, 0.1% formaldehyde crosslink after washing; high values mean tight binding
Conditions in all cases: protein: recombinant; tags: N-terminal GST; dsDNA, one strand shown
[1] = target: T1, FLI1 (Homo sapiens, UniProt Q01543 1-452)
T1 sequence: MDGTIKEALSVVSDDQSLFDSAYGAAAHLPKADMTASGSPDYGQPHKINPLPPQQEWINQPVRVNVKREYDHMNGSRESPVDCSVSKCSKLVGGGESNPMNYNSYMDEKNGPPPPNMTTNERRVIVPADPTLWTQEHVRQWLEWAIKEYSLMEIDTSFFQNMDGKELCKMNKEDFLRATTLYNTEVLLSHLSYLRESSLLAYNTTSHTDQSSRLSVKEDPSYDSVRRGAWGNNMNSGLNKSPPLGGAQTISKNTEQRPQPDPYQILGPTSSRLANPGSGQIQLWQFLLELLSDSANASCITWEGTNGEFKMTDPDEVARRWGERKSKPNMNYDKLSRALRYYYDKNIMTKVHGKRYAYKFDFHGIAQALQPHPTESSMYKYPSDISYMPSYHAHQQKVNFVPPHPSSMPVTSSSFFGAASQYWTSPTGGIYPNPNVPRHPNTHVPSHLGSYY
Outline: (§1)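 After expression in yeast as GST fusions, human transcription factors were bound to glutathione beads, DNA-barcoded and mixed with a tag-only sample. The pools were incubated with 200 nmole of a 16-mer random double-stranded DNA library in Tris/NaCl/DTT/glycerol buffer (30 min, room temperature), washed and crosslinked with 0.1% formaldehyde. Proximity ligation with BsaI/T4 ligase ran for 1 h at 37 °C, before PCR amplification and sequencing on an Illumina NextSeq500. Binding signal is a hexamer's read frequency for a factor divided by its frequency for the tag-only sample.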

[2] = target: T2, ELK1 (Homo sapiens, UniProt P19419 1-428)
T2 sequence: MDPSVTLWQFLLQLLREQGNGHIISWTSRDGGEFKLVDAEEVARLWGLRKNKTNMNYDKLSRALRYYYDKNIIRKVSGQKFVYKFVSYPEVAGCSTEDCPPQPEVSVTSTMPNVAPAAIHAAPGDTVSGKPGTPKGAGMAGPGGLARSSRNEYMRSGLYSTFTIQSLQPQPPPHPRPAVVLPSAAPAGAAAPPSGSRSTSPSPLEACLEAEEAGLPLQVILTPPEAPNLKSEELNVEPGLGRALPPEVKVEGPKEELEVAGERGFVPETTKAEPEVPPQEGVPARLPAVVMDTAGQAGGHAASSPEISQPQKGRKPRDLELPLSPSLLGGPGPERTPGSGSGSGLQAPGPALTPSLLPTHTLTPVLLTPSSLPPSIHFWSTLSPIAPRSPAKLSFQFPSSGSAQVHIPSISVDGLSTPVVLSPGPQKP
Outline: as §1

[3] = target: T3, GABPA (Homo sapiens, UniProt Q06546 1-454)
T3 sequence: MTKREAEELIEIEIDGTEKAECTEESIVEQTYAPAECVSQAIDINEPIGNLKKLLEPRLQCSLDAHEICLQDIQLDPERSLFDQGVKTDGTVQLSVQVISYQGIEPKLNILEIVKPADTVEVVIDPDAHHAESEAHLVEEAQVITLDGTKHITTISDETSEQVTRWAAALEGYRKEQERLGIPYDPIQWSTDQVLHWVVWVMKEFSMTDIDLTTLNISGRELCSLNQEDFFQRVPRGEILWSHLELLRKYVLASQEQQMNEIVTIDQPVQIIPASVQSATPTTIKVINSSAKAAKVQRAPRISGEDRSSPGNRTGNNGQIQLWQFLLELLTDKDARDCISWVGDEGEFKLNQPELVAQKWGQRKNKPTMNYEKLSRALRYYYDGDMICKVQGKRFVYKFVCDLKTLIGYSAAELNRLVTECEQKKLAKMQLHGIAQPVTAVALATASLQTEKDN
Outline: as §1

[4] = target: T4, ERG (Homo sapiens, UniProt P11308 1-479)
T4 sequence: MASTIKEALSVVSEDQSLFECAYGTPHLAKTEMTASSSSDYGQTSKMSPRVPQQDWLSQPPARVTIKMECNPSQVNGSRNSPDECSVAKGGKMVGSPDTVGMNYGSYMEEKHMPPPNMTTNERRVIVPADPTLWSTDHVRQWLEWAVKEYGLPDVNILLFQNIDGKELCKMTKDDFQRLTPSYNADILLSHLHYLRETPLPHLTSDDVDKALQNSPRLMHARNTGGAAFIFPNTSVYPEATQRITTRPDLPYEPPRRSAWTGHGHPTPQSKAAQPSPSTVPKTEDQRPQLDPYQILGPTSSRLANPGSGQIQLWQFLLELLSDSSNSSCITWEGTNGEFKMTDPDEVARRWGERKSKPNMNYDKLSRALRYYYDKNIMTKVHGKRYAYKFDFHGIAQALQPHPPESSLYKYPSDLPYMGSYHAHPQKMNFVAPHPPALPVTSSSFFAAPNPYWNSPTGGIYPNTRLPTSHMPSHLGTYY
Outline: as §1

[5] = target: ELF1 (Homo sapiens, UniProt P32519 1-619)
Sequence of ELF1 (P32519 whole entry): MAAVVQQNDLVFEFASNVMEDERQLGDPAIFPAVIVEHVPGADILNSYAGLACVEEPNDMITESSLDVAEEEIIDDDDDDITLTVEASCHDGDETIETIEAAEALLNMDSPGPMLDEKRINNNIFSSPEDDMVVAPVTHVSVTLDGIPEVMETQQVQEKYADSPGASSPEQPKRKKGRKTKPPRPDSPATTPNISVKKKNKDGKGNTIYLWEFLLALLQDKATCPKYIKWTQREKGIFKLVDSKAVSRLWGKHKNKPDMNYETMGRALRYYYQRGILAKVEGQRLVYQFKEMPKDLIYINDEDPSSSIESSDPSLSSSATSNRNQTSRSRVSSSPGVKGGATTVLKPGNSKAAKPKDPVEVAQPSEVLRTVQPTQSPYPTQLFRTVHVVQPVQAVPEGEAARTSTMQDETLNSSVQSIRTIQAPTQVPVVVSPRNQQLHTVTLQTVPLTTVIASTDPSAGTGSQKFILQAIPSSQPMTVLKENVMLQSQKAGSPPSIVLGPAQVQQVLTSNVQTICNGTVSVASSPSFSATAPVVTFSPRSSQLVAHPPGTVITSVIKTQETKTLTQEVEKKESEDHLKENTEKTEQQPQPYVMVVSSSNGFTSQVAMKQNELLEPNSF
Outline: as §1

[6] = target: T5, EHF (Homo sapiens, UniProt Q9NZC4 1-300)
T5 sequence: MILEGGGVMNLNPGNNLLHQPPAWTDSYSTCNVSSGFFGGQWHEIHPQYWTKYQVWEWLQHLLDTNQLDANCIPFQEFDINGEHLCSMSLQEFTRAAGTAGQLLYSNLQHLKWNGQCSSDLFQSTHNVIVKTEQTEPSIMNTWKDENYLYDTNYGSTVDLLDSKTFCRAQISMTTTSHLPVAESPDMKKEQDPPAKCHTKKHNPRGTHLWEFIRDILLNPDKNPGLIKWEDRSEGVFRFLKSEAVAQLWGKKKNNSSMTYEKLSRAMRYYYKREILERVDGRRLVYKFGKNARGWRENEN
Outline: as §1

[7] = target: SPI1 (Homo sapiens, UniProt P17947 1-270)
Outline: as §1

[8] = target: SPIB (Homo sapiens, UniProt Q01892 1-262)
Sequence of SPIB (Q01892 whole entry): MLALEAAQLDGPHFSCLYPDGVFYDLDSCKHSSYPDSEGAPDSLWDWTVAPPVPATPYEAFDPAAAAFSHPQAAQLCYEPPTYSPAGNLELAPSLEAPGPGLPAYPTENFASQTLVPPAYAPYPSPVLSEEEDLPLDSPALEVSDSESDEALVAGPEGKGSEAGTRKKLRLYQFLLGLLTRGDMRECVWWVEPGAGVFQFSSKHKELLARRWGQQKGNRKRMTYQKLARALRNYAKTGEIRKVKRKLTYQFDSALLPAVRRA
Outline: as §1

[9] = target: T6, ELK3 (Homo sapiens, UniProt P41970 1-407)
T6 sequence: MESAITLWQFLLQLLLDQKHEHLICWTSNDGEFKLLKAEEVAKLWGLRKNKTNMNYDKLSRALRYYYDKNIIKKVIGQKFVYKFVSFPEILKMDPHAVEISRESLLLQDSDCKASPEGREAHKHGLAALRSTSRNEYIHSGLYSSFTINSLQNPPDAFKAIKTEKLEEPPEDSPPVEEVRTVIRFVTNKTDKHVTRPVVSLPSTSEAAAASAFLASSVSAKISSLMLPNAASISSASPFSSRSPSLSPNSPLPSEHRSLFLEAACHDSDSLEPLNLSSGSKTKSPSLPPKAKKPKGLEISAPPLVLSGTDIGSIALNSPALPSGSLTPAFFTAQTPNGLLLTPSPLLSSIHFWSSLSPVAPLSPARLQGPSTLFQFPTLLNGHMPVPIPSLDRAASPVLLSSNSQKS
Outline: as §1

## CCACTC
[1]
  binding signal: 1.23 fold enrichment (6-mer frequency, TF over GST control)
[2]
  binding signal: 1.32 fold enrichment (6-mer frequency, TF over GST control)
[3]
  binding signal: 1.29 fold enrichment (6-mer frequency, TF over GST control)
[4]
  binding signal: 1.19 fold enrichment (6-mer frequency, TF over GST control)
[5]
  binding signal: 1.28 fold enrichment (6-mer frequency, TF over GST control)
[6]
  binding signal: 1.16 fold enrichment (6-mer frequency, TF over GST control)
[7]
  binding signal: 1.09 fold enrichment (6-mer frequency, TF over GST control)
[8]
  binding signal: 1.16 fold enrichment (6-mer frequency, TF over GST control)
[9]
  binding signal: 1.3 fold enrichment (6-mer frequency, TF over GST control)
